# Results from PubChem BioAssay (NCATS).
# Records with an inconclusive call do not appear. Where a call stands in place of a potency, no number is given. The source made the active and inactive calls. Calls come from the whole dose curve; as a rule, active = well fitted curve in the direction sought with a large enough effect; inconclusive = small, poorly fitted or top-dose-only effect, or another doubt; inactive = no such curve, though single readings can be large; an effect the other way counts as inactive or inconclusive.
# Assay: qHTS of pediatric cancer cell lines to identify multiple opportunities for drug repurposing: Primary screen for BT-12 cells (AID 1347101); note: nearly all actives have a fitted effect of over 25% in size
# Details: BT-12 viability, CellTiter-Glo luminescence, 48 h; series mostly up to 57.3 µM
# Outline: (§1)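 Cells (500-1,000/well) rested 5 h, then received compounds for 48 h; metabolically active cells were measured by CellTiter-Glo luminescence. Final concentrations spanned up to 46 µM (MIPE, 11-point) or 0.59 nM-46 µM (NPC, 8-point) in primary screens, 11-point in follow-ups.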
# Potency is the fitted concentration of half-maximal effect.
row,Compound,Potency
1,CC(C)NCC(O)c1ccc(N)c(C#N)c1 (stereo not drawn),inactive
2,CC(C)[N+](C)(CCC(C(N)=O)(c1ccccc1)c1ccccc1)C(C)C,inactive
3,CCN(CC)C(C)C(=O)c1ccccc1 (stereo not drawn),inactive
4,O=C(O)c1nn(Cc2ccc(Cl)cc2Cl)c2ccccc12,inactive
5,CCOC(=O)c1ncn2c1CN(C)C(=O)c1c(I)cccc1-2,inactive
6,CNC(=O)Oc1cccc2ccccc12,inactive
7,COc1ccc(C(=O)N2CCCC2=O)cc1,inactive
8,OC(O)C(Cl)(Cl)Cl,inactive
9,c1cc2c(c(N3CCNCC3)c1)OCCO2,inactive
10,CC(Cc1ccc2c(c1)OCO2)NO (stereo not drawn),inactive
11,CN1C(=O)CN=C(c2ccccc2)c2cc([N+](=O)[O-])ccc21,inactive
12,CC1N=C(N)OC1c1ccccc1 (stereo not drawn),inactive
13,CC1=C2[C@H]3OC(=O)[C@@H](C)[C@@H]3CC[C@@]2(C)C=CC1=O,inactive
14,CCCCCCCCCCCC[N+](C)(C)CCOc1ccccc1,24.6 µM (active)
15,CN1C(=O)CN=C(c2ccccc2)c2cc(Cl)ccc21,inactive
16,CNC(=O)NC(O)C(Cl)(Cl)Cl (stereo not drawn),inactive
17,CCCCC1C(=O)NC(=O)N(C2CCCCC2)C1=O (stereo not drawn),inactive
18,Oc1c(Br)cc(Br)cc1Br,inactive
19,ClCCCN1CCN(c2cccc(Cl)c2)CC1,inactive
20,COc1ccc(CN2CCNCC2)c(OC)c1OC,inactive
21,OC(c1ccccc1)(c1ccccc1)C1CCNCC1,inactive
22,O=C(N[C@H]1N=C(c2ccccc2F)c2cccc3c2N(CC3)C1=O)c1cc2ccccc2[nH]1,inactive
23,CCOC(=O)C(c1c(O)c2ccccc2oc1=O)c1c(O)c2ccccc2oc1=O,inactive
24,CC1Sc2c(C(=O)O)c(=O)c3cc(F)c(N4CCNCC4)cc3n21 (stereo not drawn),inactive

# Assay: qHTS of pediatric cancer cell lines to identify multiple opportunities for drug repurposing: Primary screen for Rh18 cells (AID 1347102); note: nearly all actives have a fitted effect of over 65% in size
# Details: Rh18 rhabdomyosarcoma viability, CellTiter-Glo luminescence, 48 h; series mostly up to 46 µM
# Outline: as §1
row,Compound,Potency
1,CC(C)NCC(O)c1ccc(N)c(C#N)c1 (stereo not drawn),inactive
2,CC(C)[N+](C)(CCC(C(N)=O)(c1ccccc1)c1ccccc1)C(C)C,inactive
3,CCN(CC)C(C)C(=O)c1ccccc1 (stereo not drawn),inactive
4,CCC1(c2ccccc2)CCC(=O)NC1=O (stereo not drawn),inactive
5,O=C(O)c1nn(Cc2ccc(Cl)cc2Cl)c2ccccc12,inactive
6,CCOC(=O)c1ncn2c1CN(C)C(=O)c1c(I)cccc1-2,inactive
7,CNC(=O)Oc1cccc2ccccc12,inactive
8,COc1ccc(C(=O)N2CCCC2=O)cc1,inactive
9,C[C@]12C=CC(=O)C=C1CC[C@@H]1[C@@H]2CC[C@@]2(C)[C@H]1CC[C@]2(C)O,inactive
10,C=CC[C@]1(O)CC[C@H]2[C@@H]3CCC4=CC(=O)CCC4=C3C=C[C@@]21C,inactive
11,OC(O)C(Cl)(Cl)Cl,inactive
12,CN(C)CCc1c[nH]c2cccc(O)c12,inactive
13,c1cc2c(c(N3CCNCC3)c1)OCCO2,inactive
14,CC(Cc1ccc2c(c1)OCO2)NO (stereo not drawn),inactive
15,CN1C(=O)CN=C(c2ccccc2)c2cc([N+](=O)[O-])ccc21,inactive
16,CC1N=C(N)OC1c1ccccc1 (stereo not drawn),inactive
17,CC1=C2[C@H]3OC(=O)[C@@H](C)[C@@H]3CC[C@@]2(C)C=CC1=O,inactive
18,Cc1ncc2n1-c1ccc(Cl)cc1C(c1ccccc1F)=NC2,inactive
19,CCCCCCCCCCCC[N+](C)(C)CCOc1ccccc1,8.41 µM (active)

row,Compound,Potency
1,COC(=O)C1=CCCN(C)C1,inactive
2,CC(C)=CCN1CC[C@@]2(C)c3cc(O)ccc3C[C@@H]1[C@@H]2C,inactive
3,CNC(=O)NC(O)C(Cl)(Cl)Cl (stereo not drawn),inactive
4,CC(C)(O)C(Cl)(Cl)Cl,inactive
5,C[C@]12Cc3nonc3C[C@@H]1CC[C@@H]1[C@@H]2CC[C@@]2(C)[C@H]1CC[C@]2(C)O,inactive
6,CCCCC1C(=O)NC(=O)N(C2CCCCC2)C1=O (stereo not drawn),inactive
7,CCCN(CCC)CCc1c[nH]c2ccccc12,inactive
8,Oc1c(Br)cc(Br)cc1Br,inactive
9,ClCCCN1CCN(c2cccc(Cl)c2)CC1,inactive
10,COc1cc(CC#N)cc(OC)c1OC,inactive
11,CNC(C)Cc1ccc2c(c1)OCO2 (stereo not drawn),inactive
12,COc1ccc(CN2CCNCC2)c(OC)c1OC,inactive
13,CCOC(=O)NC(C)(C)Cc1ccc(Cl)cc1,inactive
14,Cc1ccc(N=CN(C)C=Nc2ccc(C)cc2C)c(C)c1,inactive
15,C[N+](C)(C)CCOC(=O)C(O)(c1ccccc1)c1ccccc1,inactive
16,O=C(N[C@H]1N=C(c2ccccc2F)c2cccc3c2N(CC3)C1=O)c1cc2ccccc2[nH]1,inactive
17,CCOC(=O)C(c1c(O)c2ccccc2oc1=O)c1c(O)c2ccccc2oc1=O,inactive
18,CC1Sc2c(C(=O)O)c(=O)c3cc(F)c(N4CCNCC4)cc3n21 (stereo not drawn),inactive
19,CC[C@H]1C[C@@H]2C[C@H]3c4[nH]c5ccc(OC)cc5c4CCN(C2)[C@@H]13,inactive

# Assay: qHTS of pediatric cancer cell lines to identify multiple opportunities for drug repurposing: Primary screen for OHS-50 cells (AID 1347103); note: nearly all actives have a fitted effect of over 40% in size
# Details: OHS-50 osteosarcoma viability, CellTiter-Glo luminescence, 48 h; series mostly up to 57.3 µM
# Outline: as §1
row,Compound,Potency
1,CC(C)NCC(O)c1ccc(N)c(C#N)c1 (stereo not drawn),inactive
2,CC(C)[N+](C)(CCC(C(N)=O)(c1ccccc1)c1ccccc1)C(C)C,inactive
3,CCN(CC)C(C)C(=O)c1ccccc1 (stereo not drawn),inactive
4,CCC1(c2ccccc2)CCC(=O)NC1=O (stereo not drawn),inactive
5,O=C(O)c1nn(Cc2ccc(Cl)cc2Cl)c2ccccc12,inactive
6,CCOC(=O)c1ncn2c1CN(C)C(=O)c1c(I)cccc1-2,inactive
7,CNC(=O)Oc1cccc2ccccc12,inactive
8,COc1ccc(C(=O)N2CCCC2=O)cc1,inactive
9,OC(O)C(Cl)(Cl)Cl,inactive
10,CN(C)CCc1c[nH]c2cccc(O)c12,inactive
11,c1cc2c(c(N3CCNCC3)c1)OCCO2,inactive
12,CC(Cc1ccc2c(c1)OCO2)NO (stereo not drawn),inactive
13,CN1C(=O)CN=C(c2ccccc2)c2cc([N+](=O)[O-])ccc21,inactive
14,CC1N=C(N)OC1c1ccccc1 (stereo not drawn),inactive
15,CC1=C2[C@H]3OC(=O)[C@@H](C)[C@@H]3CC[C@@]2(C)C=CC1=O,inactive
16,CCCCCCCCCCCC[N+](C)(C)CCOc1ccccc1,4.9 µM (active)

row,Compound,Potency
1,COC(=O)C1=CCCN(C)C1,inactive
2,CNC(=O)NC(O)C(Cl)(Cl)Cl (stereo not drawn),inactive
3,CC(C)(O)C(Cl)(Cl)Cl,inactive
4,C[C@]12Cc3nonc3C[C@@H]1CC[C@@H]1[C@@H]2CC[C@@]2(C)[C@H]1CC[C@]2(C)O,15.5 µM (active)
5,CCCCC1C(=O)NC(=O)N(C2CCCCC2)C1=O (stereo not drawn),inactive
6,Oc1c(Br)cc(Br)cc1Br,inactive
7,COc1cc(CC#N)cc(OC)c1OC,inactive
8,CNC(C)Cc1ccc2c(c1)OCO2 (stereo not drawn),inactive
9,COc1ccc(CN2CCNCC2)c(OC)c1OC,inactive
10,CCOC(=O)NC(C)(C)Cc1ccc(Cl)cc1,inactive
11,Cc1ccc(N=CN(C)C=Nc2ccc(C)cc2C)c(C)c1,inactive
12,C[N+](C)(C)CCOC(=O)C(O)(c1ccccc1)c1ccccc1,inactive
13,O=C(N[C@H]1N=C(c2ccccc2F)c2cccc3c2N(CC3)C1=O)c1cc2ccccc2[nH]1,inactive
14,CCOC(=O)C(c1c(O)c2ccccc2oc1=O)c1c(O)c2ccccc2oc1=O,inactive
15,CC1Sc2c(C(=O)O)c(=O)c3cc(F)c(N4CCNCC4)cc3n21 (stereo not drawn),inactive
